An excerpt weighted towards active compounds, which were near 12% of everything screened.
m-calpain inh: inhibitors of pig calpain II | inhibition, % at 16 µM | purified calpain II, fluorogenic peptide substrate, 30 min | AID 1236 | 220,000 compounds, 0.37% hits;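 active = inhibition above about 50%, limit read from the data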
ROMK primary: human ROMK K+ channel modulation, primary screen; Tet-inducible ROMK, thallium flux fluorescence; actives lie on both sides; B-score at 10 µM; P48048; AID 1918; 130,000 compounds, 2% hits;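 active = signal ratio slope over the read window, or its plate-corrected B-score, at least 3 SD from the plate mean, either direction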;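 note: B-score of the F/F0 ratio slope over 7 to 12 s after thallium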
WT yeast gro inh: growth inhibition of WT yeast, mitochondrial fusion screen | inhibition, % at 10 µM | mitochondrial fusion phenotypic screen, WT strain | 190,000 compounds, 2.1% hits | AID 1362; in the data active = inhibition above about 58%; tested in S. cerevisiae
KCC2 mod: modulators of human KCC2 chloride dependent transport. Q9H2X9. B-score of Tl+ flux slope (higher = more flux/activation; lower = inhibition) at 10 µM. 190,000 compounds, 2.2% hits. KCC2 cells, thallium flux FluoZin-2 fluorescence. AID 1456;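 active = thallium flux slope and its plate-corrected score both differing from the plate sample mean at a set confidence after two filtering rounds, in either direction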;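 note: slope of fluorescence scaled to starting intensity during 10 to 20 s after thallium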
Target sequence (Q9H2X9 whole entry, looked up): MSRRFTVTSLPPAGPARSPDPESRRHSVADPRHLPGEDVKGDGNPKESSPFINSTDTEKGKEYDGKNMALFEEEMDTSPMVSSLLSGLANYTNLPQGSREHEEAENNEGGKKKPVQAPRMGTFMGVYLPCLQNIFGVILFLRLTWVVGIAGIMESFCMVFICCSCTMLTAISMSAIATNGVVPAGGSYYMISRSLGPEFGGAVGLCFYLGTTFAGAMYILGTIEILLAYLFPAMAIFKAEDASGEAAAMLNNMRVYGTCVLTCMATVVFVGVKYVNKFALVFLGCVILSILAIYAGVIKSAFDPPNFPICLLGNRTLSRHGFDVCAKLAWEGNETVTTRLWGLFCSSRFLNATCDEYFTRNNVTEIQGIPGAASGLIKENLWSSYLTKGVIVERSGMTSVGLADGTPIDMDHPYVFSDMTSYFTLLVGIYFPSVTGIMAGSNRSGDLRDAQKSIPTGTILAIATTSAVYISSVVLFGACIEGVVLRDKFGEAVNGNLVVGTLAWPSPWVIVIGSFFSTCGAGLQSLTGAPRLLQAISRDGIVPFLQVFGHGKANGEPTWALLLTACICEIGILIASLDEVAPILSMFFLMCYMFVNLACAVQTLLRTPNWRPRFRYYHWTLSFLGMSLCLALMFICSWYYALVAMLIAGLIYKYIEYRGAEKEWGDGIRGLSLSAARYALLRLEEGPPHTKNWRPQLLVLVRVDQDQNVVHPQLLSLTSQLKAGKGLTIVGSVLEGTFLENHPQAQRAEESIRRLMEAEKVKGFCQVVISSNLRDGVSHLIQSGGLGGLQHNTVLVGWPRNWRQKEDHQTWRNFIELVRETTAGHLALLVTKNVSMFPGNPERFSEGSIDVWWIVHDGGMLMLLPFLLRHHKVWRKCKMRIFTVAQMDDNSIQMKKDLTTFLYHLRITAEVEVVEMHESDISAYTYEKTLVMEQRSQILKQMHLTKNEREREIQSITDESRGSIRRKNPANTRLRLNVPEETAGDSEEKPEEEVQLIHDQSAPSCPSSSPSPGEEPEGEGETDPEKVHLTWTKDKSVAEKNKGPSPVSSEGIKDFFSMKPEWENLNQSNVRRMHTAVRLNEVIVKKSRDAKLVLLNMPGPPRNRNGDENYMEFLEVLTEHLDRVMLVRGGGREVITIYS
L major viab: reduces viability of Leishmania major promastigotes | resazurin fluorescence viability | inhibition, % at 10 µM | 200,000 compounds, 9% hits | AID 1063; in the data active = inhibition above about 50%;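 note: promastigotes grown with compound for 44 hours at 28 °C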
Active calls of the source: *; nt = no result shown.

SMILES	m-calpain inh	ROMK primary	WT yeast gro inh	KCC2 mod	L major viab
CCC(C)C(NC(=O)c1ccccc1NC(=O)c1ccccc1)C(=O)N1CCOCC1 (stereo not drawn)	-25.7	nt	8.6	0.959	52.9*
Cc1ccc(CN2CCN(/N=C/c3ccc(C(F)(F)F)cc3)CC2)c(C)c1	15.7	0.00367	64.0*	1.44	13.6
O=C(Nc1nc2nccc(-c3ccccc3)n2n1)C(Cl)(Cl)Cl	-351.9	0.823	-8.0	-1.58	53.4*
C=CCN(Cc1nc(-c2cc(OC)ccc2OC)oc1C)C1CCS(=O)(=O)C1 (stereo not drawn)	-71.0	nt	-6.6	0.275	26.0
CCN(CC)c1cccc(OC2=NS(=O)(=O)c3ccccc32)c1	-11.4	-0.122	12.2	0.0323	80.1*
O=[N+]([O-])c1cccc(-c2ccc(/C=N/Nc3nc(N4CCCCC4)nc(N4CCCCC4)n3)o2)c1	-50.1	-1.17	49.9	-1.78	90.3*
COc1ccc(NC(=S)N2CCc3ccccc3C2)cc1OC	-24.6	0.277	-2.0	-1.18	-4.8
C/C(=N\NC(N)=O)c1ccc(Cl)s1	-2.7	nt	nt	-0.863	nt
CC1(C)CC(C)(O)N(Cc2ccccc2)C(=S)N1 (stereo not drawn)	-2.6	nt	-0.8	0.0242	-4.2
Cc1ccc2c(Cl)cc(Cl)c(OCC(=O)OCC(=O)Nc3ccc(C#N)cc3)c2n1	-14.6	nt	-13.7	1.44	37.1
COc1cc(OC)c(OC)cc1NC(=O)CC1COc2ccccc2O1 (stereo not drawn)	-11.1	-0.148	-11.8	-0.62	-6.7
CCC(NC(=O)c1ccccc1NC(=O)c1ccc(OC)cc1)C(=O)N1CCCC1 (stereo not drawn)	-6.7	0.438	-7.6	1.25	0.6
CC(C)(C)c1ccc(OCCNC(=S)NC(=O)c2cccnc2)cc1	24.2	0.0401	49.6	1.28	53.0*
C=CCc1cc(Cl)ccc1OCCOCCNC(C)(C)C	-26.6	-2.26	12.2	1.36	99.4*
COc1ccc(C(c2nnnn2C2CCCC2)N2CCC(C)CC2)c(OC)c1 (stereo not drawn)	-14.1	nt	26.2	0.023	99.3*
CN(C)CCCn1c(=S)[nH]c2ccccc2c1=O	-10.4	-0.00113	-11.2	0.529	-1.4
COC(=O)CSc1nnc(NC(=O)/C=C\c2ccc3c(c2)OCO3)s1	23.4	-0.0813	-13.7	0.0894	99.9*
COC(=O)C(C)NC(=O)C12CC3CC(CC(C3)C1)C2 (stereo not drawn)	-17.7	nt	0.3	-0.351	-0.9
CC(C)CNC(=O)c1ccccc1NC(=O)/C=C/c1cccc([N+](=O)[O-])c1	19.5	0.601	7.7	0.717	52.6*
COc1ccccc1-c1noc(CSc2nc(N)cc(=O)[nH]2)n1	-32.2	0.216	5.2	-0.00247	-11.8
COc1c(S(=O)(=O)N2CCN(c3ccc(F)cc3)CC2)ccc(Cl)c1Cl	-5.8	-0.254	42.2	-0.611	-1.2
Cc1nc(Nc2ccc(F)cc2)[nH]c(=O)c1CCC(C)C	4.8	0.113	0.1	-0.364	53.4*
Cc1c(Br)c(O)c(Br)c2sc(=O)oc12	9.7	nt	nt	0.0422	nt
O=C(CCC1N=C2c3ccccc3N=C(SCc3ccccc3Cl)N2C1=O)NCc1ccco1 (stereo not drawn)	-31.2	nt	8.7	-0.445	15.2
Cc1nc(CNS(=O)(=O)c2ccccc2F)cs1	0.9	-2	-0.8	0.0658	-7.5
SMILES	m-calpain inh	ROMK primary	WT yeast gro inh	KCC2 mod	L major viab
CC(C)N(c1ccccc1)c1ccc(NC(=O)CCl)cc1	8.4	0.603	-43.9	-0.726	55.3*
Cc1nc(NC(=O)COC(=O)c2ccc(S(=O)(=O)N3CCc4ccccc4C3)cc2)c(Cl)cc1Cl	-26.8	-0.585	-26.1	0.277	-2.5
Cc1ccc(NC(=O)c2sc3nc(CCl)[nH]c(=O)c3c2C)c(C)c1	3.8	-1.09	-12.2	-0.478	88.6*
O=C(Nc1ccc([N+](=O)[O-])cc1)c1nc[nH]c1C(=O)NC1CCCCC1	-8.1	nt	-0.2	0.833	64.0*
COc1ccc(N(CC(=O)Nc2ccc3c(c2)OCO3)S(=O)(=O)c2ccc(C)cc2)cc1OC	-6.8	-0.047	2.3	-0.318	62.7*
COc1ccc(OC)c(C(=O)c2ccc(C(=O)c3cc(OC)ccc3OC)cc2)c1	-36.4	nt	-0.7	-0.446	-1.9
CCN(Cc1ccccc1)C(c1ccc(C(F)(F)F)cc1)c1nnnn1C(C)(C)C (stereo not drawn)	3.9	nt	72.8*	-0.265	28.3
Cn1c(N2CCOCC2)nc(-c2ccccc2)c1-c1ccccc1	-267.8	nt	4.4	0.217	14.4
CC(Sc1n[nH]c(N)n1)C(=O)Nc1ccc(Cl)cn1 (stereo not drawn)	25.9	0.549	2.6	-0.269	-1.7
c1ccc(-c2ccccc2OCCCN2CCCCCC2)cc1	-17.5	-2.2	14.1	1.78	98.4*
Cc1ccc(OCCn2cc(C(=S)N3CCCC3)c3ccccc32)cc1C	1.1	nt	10.3	0.133	40.5
COc1ccc(CC(=O)N(Cc2cc3cc(OC)ccc3[nH]c2=O)C(C)C)cc1	-183.0	nt	6.8	nt	94.0*
Cc1nc(-c2ccccc2)sc1C(=O)CSc1ccc(Cl)cc1	63.6*	nt	19.7	nt	-4.5
CCc1ccc2[nH]c(=O)c(CN(Cc3ccccc3)C(=O)Nc3ccccc3OC)cc2c1	-28.7	-0.0197	54.0	-0.806	63.6*
CCOc1ccc(N2C(=O)Nc3ccccc3C2(O)C(=O)NCc2ccc3c(c2)OCO3)cc1 (stereo not drawn)	-19.4	nt	8.3	0.698	-10.3
Cc1cccc(CNc2ncc(-c3cccc([N+](=O)[O-])c3)n2C)c1	13.1	-1.21	-2.8	-0.00928	16.7
CCNc1nc(Oc2ccc(Cl)cc2Cl)cc(C(F)(F)F)n1	8.4	nt	52.2	nt	-0.4
Cc1ccc(C)c(NC(=O)c2ccccc2Sc2ccc([N+](=O)[O-])cc2Cl)c1	38.0	nt	57.5	-0.306	96.1*
CC12CCC(c3c(C(=O)O)nn(-c4ccccc4)c31)C2(C)C (stereo not drawn)	13.5	nt	6.8	-0.61	-5.1
CC1CCCCC12NC(=O)N(CC(=O)NC(=O)Nc1ccc3c(c1)OCCO3)C2=O (stereo not drawn)	-29.6	0.624	-5.1	-0.139	0.2
O=C(O)c1cc2nc(C3CC3)cc(C(F)(F)F)n2n1	6.5	nt	3.4	-0.0257	-1.2
Cc1csc(NC(=O)c2ccc(Cl)cc2[N+](=O)[O-])n1	-15.4	0.0196	-5.7	0.332	18.7
COc1cc(-c2ccc(Nc3ccccc3C(=O)O)c(OC)c2)ccc1Nc1ccccc1C(=O)O	55.4*	1.89	nt	-3.81	nt
Cc1cc(NC(=O)CCC(=O)N(CCC(C)C)CC(=O)NCC2CCCO2)no1 (stereo not drawn)	4.7	nt	-11.4	1.08	-9.4
CC(=O)Nc1ccc(S(=O)(=O)Nc2ccc(N3CCOCC3)cc2)cc1	12.4	nt	1.9	nt	-0.6
SMILES	m-calpain inh	ROMK primary	WT yeast gro inh	KCC2 mod	L major viab
CCOC(=O)c1ccc(OS(=O)(=O)c2ccccc2)c(OC)c1	3.6	-0.0174	18.3	-0.322	92.4*
CN(CC(=O)N1CCN(c2cccc(Cl)c2)CC1)S(=O)(=O)c1cccs1	-19.5	-0.5	33.2	-1.44	19.4
C=CCN(Cc1nc(-c2ccc(OC)c(OC)c2)oc1C)C1CCS(=O)(=O)C1 (stereo not drawn)	22.0	nt	13.6	0.907	53.6*
CCn1cc(/C=N/NC(=O)c2cc3c(ccc4ccccc43)o2)c2ccccc21	-368.4	1.18	29.4	0.305	99.5*
COCCn1c(SCC(=O)Nc2cc(C)cc(C)c2)nnc1C(C)C	-7.5	nt	-20.5	0.104	-5.9
O=C(CCCOc1ccc(Cl)cc1Cl)NCCCn1ccnc1	18.1	-0.253	3.3	-1.59	65.7*
CC(=O)Oc1cc2c(C(=O)NCc3ccncc3)c(C)oc2c2ccccc12	-6.3	nt	10.8	-0.854	nt
CCSc1nnc(NC(=O)[C@@H](NC(=O)c2ccccc2F)C(C)C)s1	-3.1	0.00671	-15.7	-1.27	13.0

From PubChem
